Test results: PubChem BioAssay (EPA / NIEHS)
More than one record can exist for a structure, and the calls need not agree. The source made the active and inactive calls. Rule for the calls: active = hit-call score of the fitted dose curve at least 0.9, where 1 is the maximum; inactive = score below 0.9.

What was measured:
[1] = molecular target: Bile acid receptor (Homo sapiens) (UniProt Q96RI1); experiment: ATG_IR1_CIS: Attagene CIS-FACTORIAL HepG2 Assay for human Nuclear Receptor Subfamily 1 Group H Member 4 (NR1H4), IR1 submotif (AID 2282946); conditions: IR1 reporter transcription, actives raise or lower the signal
Summary of the method: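 Fluorescence of capillary-separated, HpaI-digested RT-PCR reporter products gave IR1-element mRNA induction in HepG2 cells 24 h after dosing. Endogenous transcription factors drove the cis-regulated reporters; activity was fitted bidirectionally against DMSO.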

[2] = ATG_M_32_CIS: Attagene CIS-FACTORIAL HepG2 Assay for M32 Transcription Factor (Internal Marker) (AID 2282949); conditions: HepG2 Attagene cis-factorial M32 reporter, mRNA; actives raise or lower the signal;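 note: background control marker of the multiplexed CIS panel rather than a real target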
Summary of the method: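 Transient MRTU transfection of HepG2; 24 h compound treatment; TriZol RNA, oligo(dT) RT, reporter PCR, 6-FAM primer extension, HpaI cut, CE. Gain/loss of signal vs DMSO.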

[3] = ATG_M_06_CIS: Attagene CIS-FACTORIAL HepG2 Assay for M06 Transcription Factor (Internal Marker) (AID 2282950); conditions: HepG2 Attagene CIS-FACTORIAL M06 internal marker reporter; actives raise or lower the signal
Summary of the method: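 Terse: HepG2, transient MRTU transfection (FuGene 6), 24 h dosing; total RNA, oligo(dT) RT, PCR, FAM label, HpaI cut, capillary electrophoresis; bidirectional fit vs DMSO baseline; background-control endpoint.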

[4] = molecular target: Hypoxia-inducible factor 1-alpha (Homo sapiens) (UniProt Q16665); experiment: ATG_HIF1a_CIS: Attagene CIS-FACTORIAL HepG2 Assay for human Hypoxia Inducible Factor 1 (HIF1A) (AID 2282951); conditions: HepG2 Attagene cis-factorial HIF1a reporter transcription; actives raise or lower the signal
Summary of the method: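 After 24 h chemical exposure of reporter-transfected HepG2 cells, reporter cDNA was PCR-amplified, labelled by 6-FAM primer extension (2 min 95 C, 20 s 68 C, 10 min 72 C), HpaI-cut (2 h, 37 C) and analysed by CE.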

[5] = molecular target: Hepatocyte nuclear factor 6 (Homo sapiens) (UniProt Q9UBC0); experiment: ATG_HNF6_CIS: Attagene CIS-FACTORIAL HepG2 Assay for human Hepatocyte Nuclear Factor 6 (HNF6) (AID 2282952); conditions: HepG2 Attagene cis-factorial HNF6 reporter transcription; actives raise or lower the signal
Summary of the method: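 Endogenous factor activity read in transiently transfected HepG2 via promoter-regulated reporter transcripts. RNA harvested 24 h post-dosing, reverse-transcribed, PCR-amplified, FAM-labelled, HpaI-digested and resolved by capillary electrophoresis; fitted in both directions against DMSO.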

[6] = ATG_MRE_CIS: Attagene CIS-FACTORIAL HepG2 Assay for human Metal Responsive Element (MRE) (AID 2282954); conditions: HepG2 MRE cis-reporter transcription, Attagene multiplex; actives raise or lower the signal
Summary of the method: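 RT-PCR/capillary electrophoresis readout of reporter mRNA, 24 h post-dosing, in HepG2 cells transfected with multiplexed cis-regulated reporter constructs. Gain or loss of signal fitted bidirectionally against DMSO baseline.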

[7] = ATG_ISRE_CIS: Attagene CIS-FACTORIAL HepG2 Assay for human Interferon Regulatory Factor 1 (IRF1) binding to an Interferon-Stimulated Response Element (ISRE) (AID 2282948); conditions: HepG2 ISRE cis-reporter (Attagene), mRNA transcription readout; actives raise or lower the signal
Summary of the method: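 Read-out: fluorescent RT-PCR products resolved by capillary electrophoresis, reporting endogenous transcription factor activity via ISRE-driven reporter mRNA in transfected HepG2 cells dosed for 24 h; gain or loss fitted relative to DMSO.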

[8] = ATG_GRE_CIS: Attagene CIS-FACTORIAL HepG2 Assay for human Glucocorticoid Response Elements (GRE) (AID 2282947); conditions: HepG2 GRE cis-reporter, Attagene multiplex mRNA; actives raise or lower the signal
Summary of the method: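 Read-out: fluorescent reporter-transcript fragments separated by capillary electrophoresis after RT-PCR. Transiently transfected HepG2 cells carrying cis-element-driven reporter units were dosed for 24 h; gain or loss of signal fitted against DMSO control.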

[9] = molecular target: Heat shock factor protein 1 (Homo sapiens) (UniProt Q00613); experiment: ATG_HSE_CIS: Attagene CIS-FACTORIAL HepG2 Assay for human Heat Shock Transcription Factor 1 (HSE) (AID 2282953); conditions: HepG2 HSE cis-reporter, Attagene RNA transcription; actives raise or lower the signal
Summary of the method: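 Read-out: fluorescence of reporter-specific RT-PCR fragments separated by capillary electrophoresis. HepG2 carrying transfected cis-element reporter units; 24 h dosing; activity fitted in both directions relative to DMSO baseline.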

[10] = ATG_PBREM_CIS: Attagene CIS-FACTORIAL HepG2 Assay for human Phenobarbital-responsive Enhancer Module (PBREM) (AID 2282955); conditions: HepG2 PBREM cis-reporter, Attagene multiplexed transcription; actives raise or lower the signal
Summary of the method: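 Measures endogenous factor action on a phenobarbital-responsive enhancer module. HepG2 transiently carrying cis reporters, 24 h treatment, mRNA read-out by RT-PCR plus capillary electrophoresis.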

Measured: AC50

Hypoxia-inducible factor 1-alpha (Homo sapiens), sequence (Q16665 whole entry, looked up): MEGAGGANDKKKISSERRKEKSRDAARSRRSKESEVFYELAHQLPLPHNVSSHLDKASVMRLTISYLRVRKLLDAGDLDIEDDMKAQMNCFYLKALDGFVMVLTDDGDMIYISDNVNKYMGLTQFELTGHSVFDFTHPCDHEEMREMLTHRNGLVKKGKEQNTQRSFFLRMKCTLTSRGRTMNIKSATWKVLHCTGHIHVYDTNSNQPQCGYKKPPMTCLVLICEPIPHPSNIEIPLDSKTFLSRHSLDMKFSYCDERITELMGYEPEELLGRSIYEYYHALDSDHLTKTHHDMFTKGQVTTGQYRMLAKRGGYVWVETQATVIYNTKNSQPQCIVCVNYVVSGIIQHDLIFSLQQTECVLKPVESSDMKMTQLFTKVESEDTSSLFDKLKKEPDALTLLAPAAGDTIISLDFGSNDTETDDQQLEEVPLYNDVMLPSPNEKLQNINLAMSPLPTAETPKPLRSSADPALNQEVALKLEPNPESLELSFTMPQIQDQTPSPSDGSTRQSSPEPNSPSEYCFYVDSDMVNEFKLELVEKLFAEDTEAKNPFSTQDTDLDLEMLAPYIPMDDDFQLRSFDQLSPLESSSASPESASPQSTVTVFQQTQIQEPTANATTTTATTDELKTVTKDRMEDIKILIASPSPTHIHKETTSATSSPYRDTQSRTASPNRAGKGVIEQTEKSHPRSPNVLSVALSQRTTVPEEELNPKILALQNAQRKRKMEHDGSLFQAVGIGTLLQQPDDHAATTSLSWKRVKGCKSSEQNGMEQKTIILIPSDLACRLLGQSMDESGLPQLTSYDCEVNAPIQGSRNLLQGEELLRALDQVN
Hepatocyte nuclear factor 6 (Homo sapiens), sequence (Q9UBC0 whole entry, looked up): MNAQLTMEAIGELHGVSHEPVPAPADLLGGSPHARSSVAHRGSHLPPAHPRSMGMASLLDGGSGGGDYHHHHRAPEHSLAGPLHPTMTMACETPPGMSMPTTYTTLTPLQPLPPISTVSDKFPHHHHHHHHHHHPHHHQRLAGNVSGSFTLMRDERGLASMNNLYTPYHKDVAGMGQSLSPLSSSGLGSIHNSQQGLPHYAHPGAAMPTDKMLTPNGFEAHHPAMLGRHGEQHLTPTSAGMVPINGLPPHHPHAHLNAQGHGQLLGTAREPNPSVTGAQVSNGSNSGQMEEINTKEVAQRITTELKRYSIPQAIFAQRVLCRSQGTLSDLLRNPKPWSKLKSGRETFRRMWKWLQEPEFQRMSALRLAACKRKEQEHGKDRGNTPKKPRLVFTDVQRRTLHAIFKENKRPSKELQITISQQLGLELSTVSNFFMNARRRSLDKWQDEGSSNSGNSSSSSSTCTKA
Heat shock factor protein 1 (Homo sapiens), sequence (Q00613 whole entry, looked up, the tested form may be a part): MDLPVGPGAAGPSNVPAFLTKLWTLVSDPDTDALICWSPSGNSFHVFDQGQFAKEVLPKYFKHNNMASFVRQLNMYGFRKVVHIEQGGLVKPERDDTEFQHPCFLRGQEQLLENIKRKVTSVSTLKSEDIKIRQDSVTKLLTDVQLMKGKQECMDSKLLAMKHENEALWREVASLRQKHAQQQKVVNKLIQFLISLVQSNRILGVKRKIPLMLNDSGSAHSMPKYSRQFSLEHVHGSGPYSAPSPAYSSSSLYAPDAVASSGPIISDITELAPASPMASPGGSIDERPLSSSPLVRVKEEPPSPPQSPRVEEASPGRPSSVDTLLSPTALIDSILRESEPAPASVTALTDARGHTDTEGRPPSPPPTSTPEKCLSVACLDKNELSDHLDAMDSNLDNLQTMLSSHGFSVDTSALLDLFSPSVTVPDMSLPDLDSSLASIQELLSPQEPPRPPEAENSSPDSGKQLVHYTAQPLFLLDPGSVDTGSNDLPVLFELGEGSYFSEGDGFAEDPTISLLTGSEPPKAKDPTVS
Bile acid receptor (Homo sapiens), sequence (Q96RI1 whole entry, looked up): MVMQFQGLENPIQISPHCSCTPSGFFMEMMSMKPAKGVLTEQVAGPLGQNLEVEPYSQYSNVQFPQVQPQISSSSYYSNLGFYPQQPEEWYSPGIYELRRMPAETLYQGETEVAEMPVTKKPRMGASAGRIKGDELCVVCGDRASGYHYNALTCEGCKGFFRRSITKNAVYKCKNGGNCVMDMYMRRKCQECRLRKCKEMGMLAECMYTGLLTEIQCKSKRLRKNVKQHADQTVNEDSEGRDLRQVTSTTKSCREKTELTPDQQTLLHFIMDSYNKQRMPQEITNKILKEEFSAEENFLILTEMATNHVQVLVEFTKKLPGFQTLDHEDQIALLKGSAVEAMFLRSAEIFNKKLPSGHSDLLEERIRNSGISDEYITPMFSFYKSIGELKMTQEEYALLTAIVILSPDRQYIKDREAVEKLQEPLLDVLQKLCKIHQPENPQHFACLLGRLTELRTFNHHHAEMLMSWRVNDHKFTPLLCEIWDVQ

CCCSP(=O)(OCC)Oc1ccc(Br)cc1Cl (configuration not stated)
inactive: [1] | [2] | [3] | [4] | [5] | [6]

CC1(C(=O)Nc2ccc(O)c(Cl)c2Cl)CCCCC1
inactive: [1] | [7] | [2] | [4] | [5]
active: [6] 50 µM

FC(F)C(F)(F)OCC(Cn1cncn1)c1ccc(Cl)cc1Cl (configuration not stated)
active: [4] 75.4 µM | [6] 69.3 µM
inactive: [1] | [8] | [7] | [2] | [5]

CSC1=N[C@@](C)(c2ccccc2)C(=O)N1Nc1ccccc1
inactive: [1] | [8] | [7] | [2] | [3] | [4] | [5]
active: [6] 50 µM

CNc1cnn(-c2cccc(C(F)(F)F)c2)c(=O)c1Cl
inactive: [1] | [8] | [2] | [4] | [5] | [6]

COc1cc(OC)nc(Sc2cccc(Cl)c2C(=O)O)n1
inactive: [8] | [7] | [2] | [3] | [4] | [5] | [9] | [6]

COP(=O)(OC)C(O)C(Cl)(Cl)Cl (configuration not stated)
inactive: [1] | [8] | [2] | [5] | [10]
active: [6] 31.5 µM

CN1COCN(Cc2cnc(Cl)s2)C1=N[N+](=O)[O-]
inactive: [1] | [8] | [7] | [2] | [4] | [5] | [6]

CCCCSP(=O)(SCCCC)SCCCC
inactive: [1] | [4] | [5]
active: [8] 50 µM | [7] 58.6 µM | [2] 77.9 µM | [6] 23.4 µM

CC(COc1ccc(Oc2ccccc2)cc1)Oc1ccccn1 (configuration not stated)
inactive: [1] | [7] | [2] | [4] | [5] | [6]

CC(C)N(C(=O)SCC(Cl)=C(Cl)Cl)C(C)C
inactive: [8] | [2] | [3] | [4] | [5] | [9]
active: [1] 19.9 µM | [6] 29.1 µM

CCOP(=O)(NC(C)C)Oc1ccc(SC)c(C)c1 (configuration not stated)
inactive: [1] | [8] | [7] | [2] | [3] | [4] | [5] | [6]

CCOP(=O)(OCC)Oc1cc(C)nc(C(C)C)n1
inactive: [1] | [8] | [2] | [4] | [5] | [9] | [6]

Cc1cc(C2CC2)nc(Nc2ccccc2)n1
active: [4] 50 µM | [6] 74.7 µM | [10] 50 µM
inactive: [1] | [2] | [5]

Cc1ccn2nc(S(=O)(=O)Nc3c(F)cccc3F)nc2n1
inactive: [1] | [7] | [2] | [3] | [4] | [5] | [6]

O=[N+]([O-])c1cc(C(F)(F)F)c(Cl)c([N+](=O)[O-])c1Nc1ncc(C(F)(F)F)cc1Cl
inactive: [1] | [8] | [2] | [3] | [4] | [5] | [6]
active: [1] 12.9 µM | [8] 20.3 µM | [2] 18.1 µM | [5] 17.1 µM

O=c1ccc(=O)[nH][nH]1
inactive: [1] | [7] | [2] | [4] | [5] | [6]

CSc1nnc(C(C)(C)C)c(=O)n1N
inactive: [1] | [8] | [2] | [4] | [5] | [6] | [10]

COc1ccc(C(=CC(=O)N2CCOCC2)c2ccc(Cl)cc2)cc1OC
active: [4] 25.5 µM | [6] 30.7 µM
inactive: [1] | [8] | [2] | [5]

CCCOCC(=Nc1ccc(Cl)cc1C(F)(F)F)n1ccnc1
inactive: [1] | [8] | [2] | [3] | [4] | [5] | [6] | [10]

COP(=O)(OC)OC(Br)C(Cl)(Cl)Br (configuration not stated)
inactive: [1] | [8] | [2] | [3] | [4] | [5] | [9] | [6] | [10]

CC(Oc1cccc(Cl)c1)C(=O)O (configuration not stated)
inactive: [1] | [8] | [7] | [2] | [4] | [5] | [9] | [6]

N#CSCSC#N
inactive: [1] | [8] | [2] | [4] | [5] | [9] | [6] | [10]

CCCSP(=O)(OCC)SCCC
inactive: [1] | [8] | [2] | [3] | [4] | [5] | [6] | [10]

C#CCC1=C(C)C(OC(=O)C2C(C=C(C)C)C2(C)C)CC1=O (configuration not stated)
inactive: [1]
active: [7] 71.2 µM | [2] 90.5 µM | [4] 50 µM | [5] 50 µM | [6] 72.2 µM

CCC(CC)Nc1c([N+](=O)[O-])cc(C)c(C)c1[N+](=O)[O-]
inactive: [8] | [2] | [4] | [5] | [10]
active: [1] 50 µM | [6] 28.9 µM

CCOC(=O)CC(SP(=O)(OC)OC)C(=O)OCC (configuration not stated)
inactive: [1] | [8] | [2] | [3] | [4] | [5] | [6] | [10]

CCCCOC(=O)c1ccccc1C(=O)O
inactive: [1] | [2] | [4] | [5] | [9] | [6]

C[Si](Cn1cncn1)(c1ccc(F)cc1)c1ccc(F)cc1
active: [1] 69 µM | [2] 35.4 µM | [4] 50 µM | [9] 85.6 µM | [6] 63.2 µM
inactive: [7] | [3] | [5]

CCc1cccc(CC)c1N(COC)C(=O)CCl
inactive: [1] | [8] | [7] | [2] | [3] | [4] | [5] | [6]

Nc1c(Cl)cc([N+](=O)[O-])cc1Cl
inactive: [1] | [7] | [2] | [4] | [5] | [10]
active: [8] 86.3 µM | [6] 64.6 µM

Nc1nc(N)nc(NC2CC2)n1
inactive: [1] | [8] | [2] | [4] | [5] | [9] | [6]
